Data from PubChem BioAssay (Tox21).
“And” between values parts separate entries of the source, which are not always exact repeats. Equal values may be shown once. Records with an inconclusive call do not appear. Values without a mark were called inactive. The source made the active and inactive calls. The call rests on the fitted dose curve; in most records, active means well fitted cell-killing curve with a large enough effect in the repeat runs; inconclusive means weak or mixed curves, or effect the other way; inactive means flat fitted curve, though single readings scatter.

Test: qHTS RealTime-Glo MT Cell Viability Assay in HEK293 cells - 40 hour (AID 1224874); further: nearly all actives have a fitted effect of over 50% in size
Conditions: RealTime-Glo luminescence; max response: active compounds read low
From the text: U.S. Tox21 Program National Center for Advancing Translational Sciences [NCATS] NIH Chemical Genomics Center [NCGC] U.S. Environmental Protection Agency [EPA] National Institutes of Environmental Health Sciences [NIEHS] National Toxicology Program [NTP] U.S. Food and Drug Administration [FDA] Tox21 Assay Overview: Measure of cell viability is critical in the cell-base assay. Analysis of cell viability is necessary for the characterization of cell responses to cytotoxic drugs and environmental stress. A RealTime-Glo MT Cell Viability Assay to monitor cell viability in real time of continues cell culture during 40 hours of compound treatment was used to screen Tox21 10K library compounds in Hek293 cells. The RealTime-Glo MT Cell Viability Assay is a nonlytic, homogeneous, bioluminescent method to measure cell viability in real time using a simple, plate-based method. The assay involves adding NanoLuc luciferase and a cell-permeant prosubstrate to cells in culture. Viable cells reduce the proprietary prosubstrate to generate a substrate for NanoLuc luciferase. This substrate diffuses from cells into the surrounding culture medium, where it is rapidly used by the NanoLuc Enzyme to produce a luminescent signal. The signal correlates with the number of viable cells, making the assay well suited for cytotoxicity studies.
Tox21 Assay Protocol Summary: The mixture of Hek293 cell suspension and reagents were dispensed at 600cells/6 ul/well in 1536-well tissue culture treated black solid bottom plates using a Multidrop dispenser. After the assay plates were incubated at a 37 C/5% CO2 incubator for 5 hours, 23 nL of compounds dissolved in DMSO, positive and negative controls was transferred to the assay plate by a pintool work station. The plates were incubated at 37 C for 40 hours. The luminescence intensity were measured at 0h, 8h, 16h, 24h, 32h and 40h time points using ViewLux plate reader during compound treatment.
On the % scale 0 is the no-effect control and ±100 the full control effect; potency means the concentration at half of the fitted maximal effect.

| Structure (SMILES) | max response | Potency |
| --- | --- | --- |
| CC(C)CCCCCOC(=O)CCCCC(=O)OCCCCCC(C)C | 3.71% | – |
| C=CC(C)=CCC=C(C)C | 4.34% | – |
| Cc1cc(O)c2c(O)c3c(O)cccc3cc2c1 | -16.2% | – |
| CN(C(=O)C(Cl)Cl)c1ccc(OC(=O)c2ccco2)cc1 | -3.14% | – |
| C/C=C(\C)C(=O)OCCC(C)CCC=C(C)C (stereo not given) | 5.27% | – |
| CC(C)(C)CC(C)(C)c1ccc(OCCO)cc1 | – | 4.87 µM (active) |
| CC(C)OCC1CO1 (stereo not given) | 11.5% | – |
| CC(=O)N(c1onc(C)c1C)S(=O)(=O)c1ccc(N)cc1 | 4.86% | – |
| CCOC(=O)c1ccccc1OC | -4.86% | – |
| C=C(C)C(=O)OCCOC(=O)CC(C)=O | 1.19% | – |
| CC(C)(CCl)c1ccccc1 | 4.77% | – |
| C[C@@H]1C[C@H]2[C@@H]3CCC4=CC(=O)C=C[C@]4(C)[C@@]3(F)[C@@H](O)C[C@]2(C)[C@H]1C(=O)CO | -9.79% | – |
| CC(C)C(=O)O | 9.49% | – |
| CC1(C)C2=CCCC(C)(C)[C@]23CC[C@H]1C3 | -11.7% | – |
| CCOC(=O)/C=C/C(=O)O | 16.2% | – |
| CNC(=O)N(c1ccccc1)c1ccccc1 | 10.9% | – |
| O=C(O)c1snc(Cl)c1Cl | 13.2% | – |
| COc1ccc(CCC(=O)c2c(O)cc(O[C@@H]3O[C@H](CO)[C@@H](O)[C@H](O)[C@H]3O[C@@H]3O[C@@H](C)[C@H](O)[C@@H](O)[C@H]3O)cc2O)cc1O | 12.3% | – |
| C=CC(=O)NCOCC(C)C | -14% | – |
| CN1CCCN=C1/C=C/c1cccs1 | 5.88% | – |

| Structure (SMILES) | max response | Potency |
| --- | --- | --- |
| CCOC(=N)CC(=O)OCC | -25% | – |
| O=C(C(=O)c1ccccc1)c1ccccc1 | 3.7% | – |
| Nc1nc(Cl)nc2c1ncn2[C@@H]1O[C@H](CO)[C@@H](O)[C@@H]1F | – | 4.25 µM (active) |
| O=C(O)Cc1ccc(-c2ccccc2)cc1 | 10.5% | – |
| Cc1nc2ccccc2s1 | 2.93% | – |
| CCc1nn(CCCN2CCN(c3cccc(Cl)c3)CC2)c(=O)n1CCOc1ccccc1 | – | 8.49 µM (active) |
| COC(OC)(C(=O)c1ccccc1)c1ccccc1 | 1.09% | – |
| c1ccc(COCc2ccccc2)cc1 | 16.4% | – |
| O=[N+]([O-])c1cccc(S(=O)(=O)NCCNS(=O)(=O)c2cccc([N+](=O)[O-])c2)c1 | -6.21% | – |
| OC/C(Br)=C(\Br)CO | 0.37% | – |
| CC[C@@H]([C@H](C)O)n1ncn(-c2ccc(N3CCN(c4ccc(OC[C@@H]5CO[C@@](Cn6cncn6)(c6ccc(F)cc6F)C5)cc4)CC3)cc2)c1=O | – | 5.35 µM (active) |
| COCC(O)CO (stereo not given) | -5.25% | – |
| O=C(CCC1CCN(Cc2ccccc2)CC1)c1ccc2c(c1)NCCCC2 | – | 9.52 µM (active) |
| O=C(Nc1ccc([N+](=O)[O-])cc1)Nc1ccc([N+](=O)[O-])cc1 | – | 7.56 µM (active) |
| c1cnc2c(n1)CCCC2 | 1.7% | – |
| O=C(CCCN1CCC(O)(c2ccc(Br)cc2)CC1)c1ccc(F)cc1 | – | 10.7 µM (active) |
| Cc1cc(O)c(C(C)C)cc1Cl | -23.1% and 3.73% | – |
| O=C(O)c1cccc(O)c1 | 8.08% | – |
| O=C(CCCCCCCCC#CI)Oc1ccccc1 | – | 5.35 µM (active) |
| CCN(CC)CCNC(=O)c1ccc(NC(C)=O)cc1 | -0.786% | – |
